Experimental data published in PubChem BioAssay (EPA / NIEHS).
Inconclusive results are not listed. More than one record can exist for a structure, and the calls need not agree. Activity calls are given as the source filed them. How the source made its calls: active means hit-call score of the fitted dose curve at least 0.9, where 1 is the maximum; inconclusive means response in the unintended direction; inactive means score below 0.9.

target: Retinoic acid receptor RXR-alpha (Homo sapiens) (UniProt P19793); assay: OT_NURR1_NURR1RXRa_0480: Odyssey Thera (OT) 8-hour HEK293T Protein Complementation Assay for Nurr1/retinoid X receptor (RXR) (AID 2283385)
Experimental: OT_NURR1_NURR1RXRa_0480 is a cell-based assay that uses HEK293T, a human kidney cell line, with measurements taken at 8 hours after chemical dosing in a 384-well plate.OT_NURR1_NURR1RXRa_0480 is one of one assay component(s) measured or calculated from the OT_NURR1_NURR1RXRa_0480 assay. It is designed to make measurements of protein fragment complementation, a form of binding reporter, as detected with fluorescence intensity signals by Protein-fragment Complementation technology.Data from the assay component OT_NURR1_NURR1RXRa_0480 was analyzed into 1 assay endpoint. This assay endpoint, OT_NURR1_NURR1RXRa_0480, was analyzed in the positive analysis fitting direction relative to DMSO as the negative control and baseline of activity. Using a type of binding reporter, measures of receptor for gain-of-signal activity can be used to understand the binding at the pathway-level as they relate to the gene RXRA. Furthermore, this assay endpoint can be referred to as a primary readout, because the performed assay has only produced 1 assay endpoint. To generalize the intended target to other relatable targets, this assay endpoint is annotated to the nuclear receptor intended target family, where the subfamily is non-steroidal.
Protein-fragment complementation assay, or PCA, is a method for the identification and quantification of protein-protein interactions. In the PCA, the proteins of interest ("bait" and "prey") are each covalently linked to fragments of a third protein (e.g. DHFR, which acts as a "reporter"). Interaction between the bait and the prey proteins brings the fragments of the reporter protein in close proximity to allow them to form a functional reporter protein whose activity can be measured.

Retinoic acid receptor RXR-alpha (Homo sapiens), sequence (P19793 whole entry, looked up, the tested form may be a part): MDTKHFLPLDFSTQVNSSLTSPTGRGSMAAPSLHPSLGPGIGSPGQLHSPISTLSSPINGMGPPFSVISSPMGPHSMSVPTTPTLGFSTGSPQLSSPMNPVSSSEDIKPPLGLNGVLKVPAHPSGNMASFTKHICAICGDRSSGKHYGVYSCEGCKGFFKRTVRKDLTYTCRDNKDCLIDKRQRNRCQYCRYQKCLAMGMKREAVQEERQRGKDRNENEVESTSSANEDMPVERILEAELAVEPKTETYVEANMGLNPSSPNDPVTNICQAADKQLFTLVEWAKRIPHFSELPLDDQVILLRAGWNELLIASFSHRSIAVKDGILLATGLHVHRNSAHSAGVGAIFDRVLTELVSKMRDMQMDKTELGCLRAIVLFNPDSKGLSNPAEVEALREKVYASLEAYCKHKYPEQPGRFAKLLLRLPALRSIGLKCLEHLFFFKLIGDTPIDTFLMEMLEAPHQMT

Question: For `c1ccc2cc3ccccc3cc2c1`, which outcome is on record?
Answer: Its outcome is “inactive”.

Question: How did the outcome turn out when `Cn1c(=O)c2[nH]cnc2n(C)c1=O` was run?
Answer: Its outcome is “inactive”.

Question: `CCCC(CCC)C(=O)O` was tested. Which outcome did it give?
Answer: The outcome was “inactive”.

Question: What about the AC50 of the same compound?
Answer: Its AC50 is 90.4 µM (active).

Question: How did the outcome turn out when `CC(=O)c1ccccc1` was run?
Answer: The outcome was “inactive”.

Question: How did the outcome turn out when `CC(C)CC(C)O` (stereo not given) was run?
Answer: Its outcome is “inactive”.

Question: For `CCCCCCCC/C=C\CCCCCCCC(=O)OC[C@@H](O)[C@H]1OC[C@H](O)[C@H]1O`, which outcome is on record?
Answer: Its outcome is “inactive”.

Question: For `CCCCN1C(=O)[C@@H]([C@H](O)C2CCCCC2)NC(=O)C12CCN(Cc1ccc(Oc3ccc(C(=O)O)cc3)cc1)CC2`, which outcome is on record?
Answer: Its outcome is “inactive”.

Question: How did the outcome turn out when `C=CN1CCCC1=O` was run?
Answer: The outcome was “inactive”.

Question: For `OCc1ccccc1`, which outcome is on record?
Answer: The outcome was “inactive”.

Question: `COS(C)(=O)=O` was tested. Which outcome did it give?
Answer: Its outcome is “inactive”.

Question: `c1ccc2ncccc2c1` was tested. Which outcome did it give?
Answer: Its outcome is “inactive”.

Question: What does the source list for `c1ccc(C(O[C@@H]2CCCN(CCc3ccc4c(c3)OCO4)C2)c2ccccc2)cc1`?
Answer: AC50: 89 µM (active); outcome: inactive

Question: Which outcome does the source give for `CCCCCCCCCCCCCCCCOS(=O)(=O)O` here?
Answer: Its outcome is “inactive”.

Question: For `CCCCOC(=O)c1ccccc1`, which outcome is on record?
Answer: The outcome was “inactive”.

Question: With `COc1cc2c(c(OC)c1OC)-c1ccc(OC)c(=O)cc1[C@@H](NC(C)=O)CC2` as the compound, how does the outcome read?
Answer: The outcome was “inactive”.

Question: And the AC50?
Answer: The AC50 was 8.86 µM (active).

Question: With `CC(C)c1nnc2ccc(-c3ocnc3-c3cc(F)ccc3F)cn12` as the compound, how does the outcome read?
Answer: Its outcome is “inactive”.

Question: `CCCCC(CC)C(=O)OCCOCCOCCOC(=O)C(CC)CCCC` (stereo not given) was tested. Which outcome did it give?
Answer: Its outcome is “inactive”.

Question: Which outcome does the source give for `Cn1cc[nH]c1=S` here?
Answer: The outcome was “inactive”.

Question: With `O=C(NO)C1(NS(=O)(=O)c2ccc(Oc3ccc(F)cc3)cc2)CCOCC1` as the compound, how does the outcome read?
Answer: Its outcome is “inactive”.

Question: How did the outcome turn out when `CCc1cccc(CC)c1N` was run?
Answer: Its outcome is “inactive”.

Question: `NC(=O)N(O)[C@@H]1COc2cc(OCc3ccccc3)ccc21` was tested. Which outcome did it give?
Answer: The outcome was “inactive”.

Question: For `OC[C@H]1O[C@@H]2O[C@H]3[C@H](O)[C@@H](O)[C@@H](O[C@H]4[C@H](O)[C@@H](O)[C@@H](O[C@H]5[C@H](O)[C@@H](O)[C@@H](O[C@H]6[C@H](O)[C@@H](O)[C@@H](O[C@H]7[C@H](O)[C@@H](O)[C@@H](O[C@H]1[C@H](O)[C@H]2O)O[C@@H]7CO)O[C@@H]6CO)O[C@@H]5CO)O[C@@H]4CO)O[C@@H]3CO`, which outcome is on record?
Answer: The outcome was “inactive”.

Question: How did the outcome turn out when `CCCCCCCCCC` was run?
Answer: Its outcome is “inactive”.

Question: Which outcome does the source give for `CCCCCCCCN(C)C` here?
Answer: The outcome was “inactive”.

Question: Which outcome does the source give for `OC(CCl)CCl` here?
Answer: Its outcome is “inactive”.

Question: For `CCCOc1ccc(S(=O)(=O)N2CCN(CC)CC2)cc1-c1nc2c(CC)n(Cc3ccccn3)nc2c(=O)[nH]1`, which outcome is on record?
Answer: The outcome was “inactive”.

Question: How did the outcome turn out when `OCCOCCOCCO` was run?
Answer: Its outcome is “inactive”.

Question: `Cc1nccn1-c1ccc(Sc2cccc(C3(C(N)=O)CCOCC3)c2)cc1` was tested. Which outcome did it give?
Answer: The outcome was “inactive”.

Question: How did the outcome turn out when `CCCCCOC(C)=O` was run?
Answer: Its outcome is “inactive”.

Question: `O=S1(=O)CCCO1` was tested. Which outcome did it give?
Answer: The outcome was “inactive”.

Question: How did the outcome turn out when `COCc1nnc(-c2ccc[n+]([O-])c2)n1-c1c(Cl)c(Cl)cc2[nH]c(=O)c(=O)[nH]c12` was run?
Answer: The outcome was “inactive”.

Question: With `O=C(O)c1cccc(C[C@@H]2COc3ccc(OCc4nc5cc(F)ccc5s4)cc3[C@@H]2O)c1` as the compound, how does the outcome read?
Answer: Its outcome is “inactive”.

Question: With `CCCc1ccccc1` as the compound, how does the outcome read?
Answer: Its outcome is “inactive”.

Question: `OCCNCCO` was tested. Which outcome did it give?
Answer: Its outcome is “inactive”.

Question: Which outcome does the source give for `CCOC(N)=O` here?
Answer: The outcome was “inactive”.

Question: `O=C(O)[C@H](O)[C@@H](O)C(=O)O` was tested. Which outcome did it give?
Answer: Its outcome is “inactive”.

Question: `CCCCCCCC1CCC(=O)O1` (stereo not given) was tested. Which outcome did it give?
Answer: The outcome was “inactive”.
